Unmarked numbers belong to inactive results. Results filed as inconclusive are left out. Where a call stands in place of a potency, no number is given. Activity calls are given as the source filed them. Unless noted, calls come from the whole dose curve; as a rule, active = well fitted curve in the direction sought with a large enough effect in the repeat runs; inconclusive = weak or mixed curves; inactive = no such curve, though single readings can be large; an effect the other way counts as inactive or inconclusive.
Experiments:
[1] = qHTS assay for small molecule agonists of the p53 signaling pathway - cell viability (AID 651633; calls by dose curve;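 note: p53RE-bla HCT reporter cells with a stable beta-lactamase p53 reporter; series mostly up to about 83 µM; nearly all actives have a fitted effect of over 30% in size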)
Method in brief: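 Viability counter-read: CellTiter-Glo luminescence (30 min, room temperature) in the same p53RE-bla plates. These plates had been exposed to compounds for 16 h at 37 C.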

[2] = qHTS assay for small molecules that induce genotoxicity in human embryonic kidney cells expressing luciferase-tagged ATAD5 - cell viability (AID 651634; calls by dose curve; note: nearly all actives have a fitted effect of over 25% in size)
Method in brief: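 Quantitative high-throughput format. HEK293T cells expressing ATAD5 fused to luciferase were plated at 2,000 cells/well and treated 15.5 hr with compound versus DMSO. Viability was determined by fluorescent live-cell protease substrate, 30 min at 37C.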

[3] = qHTS assay for small molecule disruptors of the mitochondrial membrane potential - cell viability (AID 720634; calls by dose curve; note: nearly all actives have a fitted effect of over 20% in size; note: potency is the fitted concentration of half-maximal effect)
Method in brief: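 Same-well counter-screen: following the MMP dye addition, CellTiter-Glo was added to 1 hr compound-treated HepG2 cells and luminescence read after 30 min at room temperature.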

[4] = qHTS assay to test for compound auto fluorescence at 590 nm (red) in HepG2 cells (AID 720674)
Method in brief: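 1 hr compound incubation on HepG2 cells, 37 C, 5% CO2; plate read ex 540 nm / em 590 nm; intensities reported as Rose Bengal sodium equivalents.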

[5] = qHTS assay to test for compound auto fluorescence at 535 nm (green) in HepG2 cells (AID 720675)
[6] = qHTS assay to test for compound auto fluorescence at 460 nm (blue) in HEK293 cells (AID 720678)
Method in brief: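 Blue-channel (Ex/Em 405/460 nm) intensity measured in HEK293 cultures after overnight compound exposure at 37C; signal expressed relative to triamterene. Cells plated 2,000 per well in 10% dialyzed FBS medium and allowed 4-5 hr to attach.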

[7] = qHTS assay to test for compound auto fluorescence at 535 nm (green) in HEK293 cells (AID 720680)
[8] = qHTS assay to test for compound auto fluorescence at 460 nm (blue) in HEK293 cell free culture (AID 720681)
Method in brief: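 Blue fluorescence (Ex 405/Em 460 nm, triamterene-equivalent) was read immediately after pin transfer of compound or DMSO into medium (DMEM, 10% FBS) without cells.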

[9] = qHTS assay to test for compound auto fluorescence at 535 nm (green) in HEK293 cell free culture (AID 720682)
Method in brief: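 Intrinsic compound fluorescence is measured in culture medium containing 10% FBS, with excitation at 485 nm and detection at 535 nm, referenced to fluorescein.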

[10] = qHTS assay to test for compound auto fluorescence at 590 nm (red) in HEK293 cell free culture (AID 720683)
Method in brief: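 Red-channel autofluorescence of compounds in culture medium (DMEM, 10% FBS), no cells, measured at 540/590 nm. Rose Bengal sodium is the reference fluorophore for equivalence.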

[11] = qHTS assay to test for compound auto fluorescence at 460 nm (blue) in HepG2 cell free culture (AID 720685)
Method in brief: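 Cell-free plates of MEM plus 10% FBS received 23 nL compound or DMSO vehicle; blue-channel (405/460 nm) intensity scored against triamterene as reference fluorophore.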

[12] = qHTS assay to test for compound auto fluorescence at 535 nm (green) in HepG2 cell free culture (AID 720686)
[13] = qHTS assay to test for compound auto fluorescence at 460 nm (blue) in HepG2 cells (AID 720687)
Method in brief: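 Blue-channel autofluorescence (Ex/Em 405/460 nm, triamterene-equivalent) was measured after 1 hr compound exposure at 37 C, 5% CO2. Cells were HepG2, plated overnight at 37 C in MEM plus 10% FBS.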

[14] = target: Glucocorticoid receptor (Homo sapiens) (UniProt P04150); test: qHTS assay to identify small molecule agonists of the glucocorticoid receptor (GR) signaling pathway (AID 720691; active = well fitted activation curve with a large enough effect in the signal ratio in the repeat runs, not every such curve was filed as active; the % refers to the signal ratio)
Glucocorticoid receptor (Homo sapiens), sequence (P04150 whole entry, looked up): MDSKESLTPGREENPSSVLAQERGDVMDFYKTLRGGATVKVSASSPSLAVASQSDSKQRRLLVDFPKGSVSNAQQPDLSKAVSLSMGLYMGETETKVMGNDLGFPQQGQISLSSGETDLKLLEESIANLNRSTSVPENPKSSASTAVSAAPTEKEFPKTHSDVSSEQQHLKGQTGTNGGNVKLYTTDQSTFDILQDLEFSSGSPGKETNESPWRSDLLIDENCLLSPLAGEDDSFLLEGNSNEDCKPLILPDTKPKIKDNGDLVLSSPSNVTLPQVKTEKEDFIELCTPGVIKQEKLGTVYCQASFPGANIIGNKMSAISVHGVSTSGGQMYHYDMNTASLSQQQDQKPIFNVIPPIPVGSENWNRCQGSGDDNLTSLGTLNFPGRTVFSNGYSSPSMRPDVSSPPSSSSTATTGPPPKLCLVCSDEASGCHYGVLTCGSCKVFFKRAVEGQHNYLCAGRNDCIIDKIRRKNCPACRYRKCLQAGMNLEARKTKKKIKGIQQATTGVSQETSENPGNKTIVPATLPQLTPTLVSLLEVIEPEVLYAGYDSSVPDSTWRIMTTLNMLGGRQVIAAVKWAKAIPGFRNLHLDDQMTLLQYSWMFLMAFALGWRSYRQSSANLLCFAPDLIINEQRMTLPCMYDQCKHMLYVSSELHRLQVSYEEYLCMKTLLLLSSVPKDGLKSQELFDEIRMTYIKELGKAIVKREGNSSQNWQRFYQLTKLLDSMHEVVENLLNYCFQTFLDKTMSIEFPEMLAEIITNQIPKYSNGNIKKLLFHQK
Method in brief: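 A HeLa cervical cancer line expressing GR and a glucocorticoid response element-driven beta-lactamase gene is treated with compounds for 18 h; LiveBLAzer B/G FRET substrate is then applied and fluorescence read.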

[15] = target: Glucocorticoid receptor (Homo sapiens) (UniProt P04150); test: qHTS assay to identify small molecule antagonists of the glucocorticoid receptor (GR) signaling pathway (AID 720692; active = well fitted inhibition curve with a large enough effect in the signal ratio in the repeat runs, not every such curve was filed as active; the % refers to the signal ratio; note: potency is the fitted concentration of half-maximal effect)
Method in brief: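 GRE-bla HeLa line, dex-stimulated (5 nM final). Compound exposure 18 h, 37 C. Beta-lactamase FRET read after 2 h RT substrate.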

[16] = qHTS assay for small molecule disruptors of the mitochondrial membrane potential (AID 720635); note: potency is the fitted concentration of half-maximal effect
Method in brief: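 Mitochondrial membrane potential tracked with Mito-MPS dye, red aggregates (ex 540/em 590 nm) against green monomers (ex 490/em 535 nm). Compound treatment 1 hr at 37C, dye 30 min in HepG2.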

[17] = qHTS assay to test for compound auto fluorescence at 590 nm (red) in HEK293 cells (AID 720679)
Method in brief: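 Red-channel autofluorescence (Ex/Em 540/590 nm; Rose Bengal sodium reference) was measured after overnight 37C, 5% CO2 exposure of attached HEK293 cells, 2,000 per well in medium with 10% dialyzed FBS.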

[18] = qHTS assay for small molecules that induce genotoxicity in human embryonic kidney cells expressing luciferase-tagged ATAD5 (AID 651632); note: nearly all actives have a fitted effect of over 15% in size
Method in brief: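 Test compounds were delivered by pin tool onto HEK293T reporter cells (2,000/well) expressing ATAD5 fused to luciferase. After 16 hr at 37C, 5% CO2, Amplite was added for 30 min at room temperature and luminescence was measured.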

[19] = qHTS assay to test for compound auto fluorescence at 590 nm (red) in HepG2 cell free culture (AID 720684)
Method in brief: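 No cells present: MEM + 10% FBS only. Compound pinned in, red label read (540/590 nm). Activity = fluorescence equivalent to Rose Bengal sodium.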

| Structure (SMILES) | Potency [1] | Potency [2] | Potency [3] | outcome [4] | outcome [5] | outcome [6] | outcome [7] | outcome [8] | outcome [9] | outcome [10] | outcome [11] | outcome [12] | outcome [13] | outcome [14] | Potency [15] | Potency [16] | outcome [17] | Potency [18] | outcome [19] |
| --- | --- | --- | --- | --- | --- | --- | --- | --- | --- | --- | --- | --- | --- | --- | --- | --- | --- | --- | --- |
| C=C(C#N)CCC#N | inactive | inactive | inactive | inactive | inactive | inactive | inactive | inactive | inactive | inactive | inactive | inactive | inactive | inactive | inactive | – | – | – | – |
| CC1(C)CCC(Cc2ccc(Cl)cc2)C1(O)Cn1cncn1 (stereo not drawn) | – | – | 54.5 µM (active) | inactive | inactive | inactive | inactive | inactive | inactive | inactive | inactive | inactive | inactive | – | – | 54.5 µM (active) | inactive | – | – |
| CN1C(=O)C(O)N=C(c2ccccc2)c2cc(Cl)ccc21 (stereo not drawn) | inactive | inactive | inactive | inactive | inactive | inactive | inactive | inactive | inactive | inactive | inactive | inactive | inactive | – | – | – | inactive | – | – |
| O=C(NC(=O)c1c(F)cccc1F)Nc1cc(Cl)c(Oc2ncc(C(F)(F)F)cc2Cl)c(Cl)c1 | – | inactive | – | inactive | inactive | inactive | inactive | inactive | inactive | inactive | inactive | inactive | inactive | inactive | – | – | inactive | inactive | inactive |
| CCOP(=S)(OCC)SCn1nnc2ccccc2c1=O | – | – | 27.3 µM (active) | inactive | inactive | inactive | inactive | inactive | inactive | inactive | inactive | – | inactive | inactive | – | 27.3 µM (active) | inactive | inactive | inactive |
| Clc1cccc(SC2CCNCC2)n1 | – | inactive | inactive | inactive | – | inactive | inactive | inactive | inactive | inactive | inactive | inactive | inactive | – | – | inactive | inactive | – | inactive |
| Clc1cc(C(Cl)(Cl)Cl)cnc1Cl | inactive | inactive | inactive | inactive | inactive | inactive | inactive | inactive | inactive | inactive | inactive | – | inactive | – | – | – | inactive | – | inactive |
| COC(=O)C(Br)CBr (stereo not drawn) | inactive | inactive | inactive | – | inactive | inactive | inactive | inactive | inactive | inactive | inactive | inactive | inactive | inactive | inactive | – | inactive | – | – |
| O=C(Nc1ccccc1)Nc1ccnc(Cl)c1 | – | – | inactive | inactive | inactive | inactive | inactive | inactive | inactive | inactive | inactive | inactive | inactive | – | 54.9 µM (active) | 0.386 µM (active) | inactive | inactive | – |
| O=C(O)CC(Cl)C(=O)O (stereo not drawn) | – | inactive | – | inactive | inactive | inactive | inactive | inactive | inactive | inactive | inactive | inactive | inactive | inactive | inactive | – | inactive | inactive | – |
| NC(=O)C(Cl)(Cl)Cl | – | inactive | inactive | – | – | inactive | inactive | inactive | inactive | inactive | inactive | inactive | inactive | – | – | inactive | inactive | – | inactive |
| CCOC(=O)[C@]1(c2ccccc2)Oc2ccccc2[C@@H]1N | inactive | inactive | inactive | inactive | inactive | inactive | inactive | inactive | inactive | inactive | inactive | inactive | inactive | – | – | – | inactive | – | – |
| CCOP(=O)(OCC)Oc1ccc([N+](=O)[O-])cc1 | inactive | inactive | inactive | inactive | inactive | inactive | inactive | inactive | inactive | inactive | inactive | inactive | inactive | – | – | inactive | inactive | – | inactive |
